Bioassay records from PubChem.
D2 PAM-1: potentiates the human D2 dopamine receptor allosterically; potentiation, % (no concentration beside the values); 0.23% of 360,000 active; AID 624464; P14416; DiscoveRx D2 beta-arrestin cells, luminescence, 90 min; 100% = 57 uM dopamine signal; in the data active = potentiation above about 50%
Target sequence (P14416 whole entry, looked up): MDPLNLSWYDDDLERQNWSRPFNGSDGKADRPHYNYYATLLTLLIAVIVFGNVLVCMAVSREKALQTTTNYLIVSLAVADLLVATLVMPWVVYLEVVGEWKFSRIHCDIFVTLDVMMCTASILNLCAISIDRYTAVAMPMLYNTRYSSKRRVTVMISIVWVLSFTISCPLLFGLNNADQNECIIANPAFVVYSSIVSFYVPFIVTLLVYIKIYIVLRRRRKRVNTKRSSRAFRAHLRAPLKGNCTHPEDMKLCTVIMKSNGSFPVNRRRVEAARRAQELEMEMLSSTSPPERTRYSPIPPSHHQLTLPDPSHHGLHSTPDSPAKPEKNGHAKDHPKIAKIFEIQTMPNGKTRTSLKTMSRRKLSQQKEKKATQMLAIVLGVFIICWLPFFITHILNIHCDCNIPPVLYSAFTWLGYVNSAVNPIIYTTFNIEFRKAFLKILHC
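D2 cells co-treated with compound plus 50 nM dopamine (EC20) for 90 min at 37 deg C to detect potentiation. Beta-arrestin recruitment was read as enzyme-fragment luminescence after 1 h at ambient temperature. Full response was set by 57 uM dopamine.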
D2 PAM-2: D2 dopamine receptor (human) potentiation; P14416; HEK293 T-REx D2, calcium flux, EC20 dopamine potentiation; potentiation, % at 10 µM; 0.34% of 340,000 active;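 active = potentiation over 3 SD above the plate norm, cut at about 30% in these data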; also: 0% is about no effect
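Primary screen. Calcium kinetics in induced HEK293 T-REx D2 cells: compound pre-addition 180 s, EC20 dopamine, 180 s more.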
D2 ag-1: human D2 receptor agonism in beta-arrestin assay; AID 624465; DiscoveRx PathHunter D2 beta-arrestin, luminescence, 90 min; 100% = 57 uM dopamine signal; 0.084% of 360,000 active; activation, % (no concentration beside the values); P14416; in the data active = activation above about 40%
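DiscoveRx PathHunter D2 beta-arrestin cells (2,100/well) attached overnight, then compound-stimulated 90 min at 37 C in HBSS/10 mM HEPES/0.1% Tween-20 buffer; beta-galactosidase complementation read by luminescence after 1 h at ambient temperature. Dopamine 57 uM final (EC100) as control.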
B2AR arrestin: agonists driving beta-arrestin recruitment to human beta2-adrenergic receptor; AID 492947; Potency, µM (series often up to 46.1 µM), for inactives: at the highest dose activation, hits mostly activators; P07550; beta-arrestin recruitment to beta2AR, cell-based reporter; 0.02% of 330,000 active; active = well fitted activation curve with a large enough effect;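 also: potency is read from the fitted curve at half-maximal effect; 0% = DMSO controls and full agonism = EC100 isoproterenol or metaproterenol; nearly all actives have a fitted effect of over 65% in size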
D2 antagonist: D2 dopamine receptor (human) antagonism; 2% of 340,000 active; HEK293 TREx D2 cells, calcium flux, dopamine EC80; inhibition, % at 10 µM; AID 485344; in the data active = inhibition above about 30%; inactive = below that, where a call was filed; also: 0% is about no effect
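Calcium mobilization kinetics were recorded at 1 s intervals in tetracycline-induced HEK293 T-REx D2 cells, first for 180 s after compound addition and then 180 s after EC80 dopamine.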
D2 ag-2: agonists of human D2 dopamine receptor | P14416 | HEK293 T-REx D2 cells, calcium flux agonist mode | activation, % at 2 µM | 0.53% of 340,000 active | AID 485358;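 active = activation over 3 SD above normal in the single-dose calcium agonist read, cut at about 30% in these data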; also: 0% is about no effect
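In this primary screen, compounds producing a positive calcium signal within 180 s of addition to tetracycline-induced, force-coupled HEK293 Trex D2 cells are flagged; cells are dye-loaded with a no-wash calcium kit beforehand.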
Starred values were filed as active, the others as inactive; ? = inconclusive; . = no result given; ! = a repeat was not active. This is a sample that favours compounds with a hit; in the whole collection about 2.4% have one here.

SMILES	D2 PAM-1	D2 PAM-2	D2 ag-1	B2AR arrestin	D2 antagonist	D2 ag-2
COC(=O)c1ccccc1OCCN1CCCCCC1	-16.6	-34.1	0.8	-0.8%	38.9*	3.5
C/C(=N/NC(=O)c1ccc(Br)o1)c1ccncc1	-10.8	-1.2	-3.9	-0.2%	38.2*	-0.6
O=C(C1CC1)N(Cc1ccco1)c1nc(-c2ccccc2)cs1	1.5	30.5*	-0.2	0.1%	4.2	-0.3
CCOC(=O)Cn1c(=O)n(C2CCCCC2)c2nc(-c3cccc(F)c3)nc(C(N)=O)c21	.	-5.1	.	.	.	0.7
Cc1c(C)c2ccc(OC(C)C(=O)N3C[C@H]4C[C@@H](C3)c3cccc(=O)n3C4)c(C)c2oc1=O (stereo partly drawn)	-20.1	-4.7	-6.7	-0.6%	15.5	0.4
COc1ccc(CC2(CO)CCN(Cc3ccncc3)CC2)cc1	3.5	-6.5	-4.8	-0.1%	6.6	1.8
C/C(=N\NC(=O)c1ccccc1F)c1ccc2c(c1)Nc1ccccc1S2	87.2*	-2.5	?	-0.5%	-4.4	0.1
Cc1cccn2c(=O)c3cc(C#N)c(=O)n(Cc4cccnc4)c3nc12	-15.7	1.0	-0.3	0.3%	40.6*	0.0
COC(=O)C1=C(C)NC(C)=C(C(=O)OC)C1c1ccccn1	-7.9	2.2	-1.6	0.0%	-14.8	-0.2
CC(C)N1C(=O)c2ccccc2C1C(=O)NCCc1ccccc1 (stereo not drawn)	-11.2	-4.7	7.7	4.9%	-7.5	-0.1
Cc1ccc(-n2c(SCC(N)=O)nc3c([nH]c4ccccc43)c2=O)cc1	-7.5	32.4*!	-5.5	0.3%	-3.4	0.0
Oc1ccc(/C=N/Nc2ccc(Cl)nn2)c(O)c1O	15.2	-5.7	49.7*	-1.1%	5.5	1.1
CN(Cc1cn(C)nc1-c1ccccc1F)CC1CCN(Cc2ccccc2)CC1	-30.3	-17.6	-5.9	-0.2%	-0.6	0.7
Cc1ccc2nc(NC(=O)C3CCN(S(=O)(=O)c4cc([N+](=O)[O-])ccc4Cl)CC3)sc2c1	58.8*	12.8	?	-1.2%	-4.3	2.3
O=C(c1nc2ncccn2n1)N1CCN(c2ccccc2)CC1	-7.8	1.8	-1.4	.	23.5	-1.0
COc1ccccc1OCCCn1c(C2CC(=O)N(c3ccc(F)cc3)C2)nc2ccccc21 (stereo not drawn)	.	-9.9	.	.	.	0.8
CC(=O)c1ccc(N2CCN(C(=O)Cc3n[nH]c(=O)c4ccccc34)CC2)cc1	-6.3	7.7	0.4	0.0%	10.5	1.7
COc1ccc(OCc2cc(C(=O)NC(C)Cc3ccccn3)no2)c(Cl)c1 (stereo not drawn)	-12.1	-6.6	8.6	-0.7%	32.5*	-1.0
CCOC(=O)CNC(=O)CSc1ncnc2c1cnn2-c1ccc(C)cc1	-2.8	-4.7	1.0	-0.1%	4.8	-0.3
O=C(CSc1ccc(F)cc1)NNC(=O)c1ccccc1Br	-0.7	-14.5	-5.1	-0.8%	24.9	-0.4
Cn1nnc2cc(C(=O)N3CCC(c4ccccc4)C3)ccc21 (stereo not drawn)	-19.6	103.3*	-2.3	-0.4%	11.5	1.6
O=c1[nH]cnc2c1ncn2[C@@H]1C[C@@H](O)[C@H](CO)O1	0.2	10.1	-5.6	0.1%	38.4*	0.6
Cc1ccc(S(=O)(=O)N(CC(=O)N2CCCCC2)c2cccc(C)c2)cc1	-5.7	-9.4	-1.1	-0.1%	31.8*	0.1
CC(C)CNC(=O)COC(=O)c1ccc([N+](=O)[O-])cc1Cl	56.6*	0.3	3.2	-0.3%	-6.0	-0.8
COc1ccc(-c2noc(-c3ccc(N4CCCCC4)c([N+](=O)[O-])c3)n2)cc1	.	-1.1	.	.	.	0.1
Cc1onc(-c2c(F)cccc2Cl)c1C(=O)Nc1cccc2nsnc12	8.5	3.7	-1.9	0.0%	-2.8	-1.1
COc1ccc(CCNC(=O)C2=C(C)C(=O)OC23CCCCC3)c(OC)c1	.	-2.6	.	.	.	-0.2
Cc1ccccc1NCC(=O)N/N=C/c1c(C)c(C(=O)c2ccc(Cl)cc2)n2ccccc12	-16.3	-2.5	-1.2	-1.8%	32.0*	1.8
NC(=O)c1ccc(C(F)(F)F)n(Cc2cccc(Cl)c2)c1=O	-1.3	3.9	1.5	-0.1%	31.9*	0.6
